Experimental data from PubChem BioAssay AID2284378 (EPA ToxCast).
Inconclusive results are not listed. Active and inactive are the calls of the source. Rule for the calls: active = hit-call score of the fitted dose curve at least 0.9, where 1 is the maximum; inconclusive = response in the unintended direction; inactive = score below 0.9.

Test system: frog Retinoid X Receptor beta (RXRb), gene 394278
Assay: ATG_frRXRb_EcoTox2: Attagene TRANS-FACTORIAL EcoTox-2 HepG2 Assay for frog Retinoid X Receptor beta (RXRb)
Procedure: ATG_EcoTox2 is a cell-based, multiplexed assay created by modifying the existing Attagene TRANS-FACTORIAL system to include a panel of nuclear receptors from some or all the following species: human (Homo sapiens), african clawed frog (Xenopus laevis), rainbow trout (Oncorhynchus mykiss), japanese medaka (Oryzias latipes), and zebrafish (Danio rerio). The ECOTOX2-FACTORIAL format uses HepG2, a human liver cell line, with measurements taken at 24 hours after chemical dosing in a 24-well plate. ATG_frRXRb_EcoTox2 is one of 29 assay components calculated in the ATG_EcoTox2 assay. It is designed to make measurements of mRNA induction, a form of inducible reporter, as detected with fluorescence intensity signals by Reverse transcription polymerase chain reaction (RT-PCR) and Capillary electrophoresis technology.The assay endpoint ATG_frRXRb_EcoTox2 was analyzed in the positive analysis fitting direction relative to DMSO as the negative control and baseline of activity. Using a type of inducible reporter, measures of mRNA for gain-of-signal activity can be used to understand the reporter gene at the transcription factor-level as they relate to the gene RXRb. Furthermore, this assay endpoint can be referred to as a primary readout, because this assay has produced multiple assay endpoints where this one serves a reporter gene function. […]
Human liver HepG2 cells are transiently transfected with multiple reporter transcription units (MRTUs) in 6-well plates using FuGene 6 reagent (Roche; 3 ml FuGene/1 mg DNA). […] A major difference between the CIS and TRANS system is that in CIS activities of endogenous TFs are measured, whereas the TRANS assay evaluates changes in activities of exogenous, chimeric NR-Gal4 proteins. […] The fragments were purified using Qiaquick PCR columns (Qiagen), analyzed on an ABI 3130xL genetic analyzer (Applied Biosystems) with peak positions identified by using a set of X-rhodamine (ROX)-labeled MapMarker1000 molecular weight standards (BioVentures). […]

Structure (SMILES) | AC50
O=C(O)C(F)(F)C(F)(F)C(F)(F)C(F)(F)C(F)(F)C(F)(F)C(F)(F)F | 30 µM (active)
[Cl][Sn]([c]1ccccc1)([c]1ccccc1)[c]1ccccc1 | 0.0888 µM (active)
CCCCOCN(C(=O)CCl)c1c(CC)cccc1CC | 38.5 µM (active)
